Experimental findings from ChEMBL document CHEMBL4303097 (2020) are described below.

In all, about 1,500 compounds were measured (“Inhibition index”: median about 0.17, highest 2% from about 1.3 on). The list comes from a sample in which the highest values are over-represented; it also holds similar structures and randomly drawn compounds.

The subject of this experiment is SARS-CoV-2. The experiment is described as follows: Inhibition of cell viability relative to arbidol control (inhibition index > 1 indicates higher activity) measured by fluorescence (OD590nm) in Vero E6 cells infected with SARS-CoV-2 (strain BavPat1) at MOI 0.002 after 72hrs. Format: functional, Chlorocebus sabaeus, Vero C1008.
The molecule `CN(C)[C@@H]1C(O)=C(C(N)=O)C(=O)[C@@]2(O)C(O)=C3C(=O)c4c(O)ccc(Cl)c4[C@@](C)(O)[C@H]3C[C@@H]12.Cl` [CHLORTETRACYCLINE HYDROCHLORIDE] gave an Inhibition index of 0.03495.

Turning to `CC(=O)[C@H]1CC[C@H]2[C@@H]3CC=C4C[C@@H](O)CC[C@]4(C)[C@H]3CC[C@]12C` [PREGNENOLONE], the Inhibition index is on record as 1.659.

With `COc1ccc(-c2noc(CC(=O)O)c2-c2ccc(OC)cc2)cc1` [MOFEZOLAC], the Inhibition index came out at 0.1442.

As to `CCOC(=O)c1c(N)sc2c1CCN(Cc1ccccc1)C2.Cl`, the Inhibition index is 0.8505.

In the case of `CC[C@@H]([C@H](C)O)n1ncn(-c2ccc(N3CCN(c4ccc(OC[C@@H]5CO[C@@](Cn6cncn6)(c6ccc(F)cc6F)C5)cc4)CC3)cc2)c1=O.O`, the Inhibition index came out at 0.639.

In the case of `Clc1cc(Cl)c(OCC#CI)cc1Cl` [HALOPROGIN], the Inhibition index was -0.09794.

The molecule `Cl.Cl.Fc1ccc(C(OCCN2CCN(CCCc3ccccc3)CC2)c2ccc(F)cc2)cc1` yielded an Inhibition index of -0.1375.

Molecule `CN1C[C@H](CNC(=O)OCc2ccccc2)C[C@@H]2c3cccc4c3c(cn4C)C[C@H]21` [METERGOLINE] gave an Inhibition index of -0.1165.

Regarding `CN1CCC(=C2c3ccccc3CCc3cccnc32)CC1.O=C(O)/C=C\C(=O)O.O=C(O)/C=C\C(=O)O` [AZATADINE MALEATE], the Inhibition index is 0.8296.

Molecule `C[C@]12C=CC(=O)C=C1CC[C@@H]1[C@@H]2[C@@H](O)C[C@@]2(C)[C@H]1CC[C@]2(O)C(=O)CO` [PREDNISOLONE] came in with an Inhibition index of 0.3132.

On to `Cl.Cl.NCCc1cc[nH]n1`, for which the Inhibition index was 0.03591.

Consider `Cl.Oc1ccc2c3c1O[C@H]1[C@@H](O)CC[C@@]4(O)[C@@H](C2)N(CC2CCC2)CC[C@]314` [NALBUPHINE HYDROCHLORIDE], for which the Inhibition index is reported as 0.2089.

`COc1cccc2c1C(=O)c1c(O)c3c(c(O)c1C2=O)C[C@@](O)(C(=O)CO)C[C@@H]3O[C@H]1C[C@H](N)[C@H](O)[C@H](C)O1.Cl` [DOXORUBICIN HYDROCHLORIDE]: the Inhibition index is listed as -0.06911.

Regarding `CC[C@H](C)[C@H](NC(=O)[C@H](Cc1ccc(O)cc1)NC(=O)[C@@H](NC(=O)[C@H](CCCNC(=N)N)NC(=O)[C@@H](N)CC(=O)O)C(C)C)C(=O)N[C@@H](Cc1c[nH]cn1)C(=O)N1CCC[C@H]1C(=O)N[C@@H](Cc1ccccc1)C(=O)O.O=C(O)C(F)(F)F`, the Inhibition index is reported as 0.4608.

With `C[C@]12CC[C@H](O)CC1=CC[C@@H]1[C@@H]2CC[C@]2(C)C(=O)CC[C@@H]12` [PRASTERONE], the Inhibition index amounted to 0.9295.

On to `CC(C)NC[C@@H](O)c1ccc(O)c(O)c1.O=C(O)C(O)C(O)C(=O)O`, for which the Inhibition index is 0.1733.

As for `CN(C)CCCSC(=N)N.Cl.Cl`, the Inhibition index was 1.382.

For `CC(C(=O)O)c1ccc(N2CC=CC2)c(Cl)c1` (stereo not drawn) [PIRPROFEN], the Inhibition index is 0.2333.

`C#C[C@]1(O)CC[C@H]2[C@@H]3CCC4=CC(=O)CC[C@]4(C)[C@H]3CC[C@@]21C` [ETHISTERONE] had an Inhibition index of 0.1353.

With `C[C@]12COC(=O)C[C@@H]1CC[C@@H]1[C@@H]2CC[C@@]2(C)[C@H]1CC[C@]2(C)O` [OXANDROLONE], the Inhibition index is on record as 0.1105.

Turning to `CCCCOc1ccc(C(=O)CCN2CCCCC2)cc1.Cl` [DYCLONINE HYDROCHLORIDE], the Inhibition index amounted to 1.119.

Molecule `COC(c1ccccc1)(c1ccccc1)C(Oc1nc(C)cc(C)n1)C(=O)O` (stereo not given) displayed an Inhibition index of 1.459.

For `CS(=O)(=O)O.Cc1ccc2c(c1)c1c3n2CCNC3CCC1` (stereo not given), the Inhibition index was 0.5995.

With `Cc1cc(/C=C/c2ccc3cc(N(C)C)ccc3[n+]2C)c(C)n1-c1ccccc1.Cc1cc(/C=C/c2ccc3cc(N(C)C)ccc3[n+]2C)c(C)n1-c1ccccc1.O=C([O-])c1cc2ccccc2c(Cc2c(O)c(C(=O)[O-])cc3ccccc23)c1O` [PYRVINIUM PAMOATE], the Inhibition index is -0.3469.

`Brc1c(NC2=NCCN2)ccc2nccnc12.O=C(O)C(O)C(O)C(=O)O` returned an Inhibition index of 0.355.

The molecule `CC[C@H]1OC(=O)[C@H](C)[C@@H](O[C@H]2C[C@@](C)(OC)[C@@H](O)[C@H](C)O2)[C@H](C)[C@@H](O[C@@H]2O[C@H](C)C[C@H](N(C)C)[C@H]2O)[C@](C)(O)C[C@@H](C)C(=O)[C@H](C)[C@@H](O)[C@]1(C)O` [ERYTHROMYCIN] came in with an Inhibition index of 0.0005254.

In the case of `CC1(C)S[C@@H]2[C@H](NC(=O)[C@H](N)c3ccccc3)C(=O)N2[C@H]1C(=O)OC1OC(=O)c2ccccc21.Cl` (stereo not given in full) [TALAMPICILLIN HYDROCHLORIDE], the Inhibition index is 0.5053.

For the molecule `CC[C@H](C)C(=O)O[C@H]1C[C@@H](C)C=C2C=C[C@H](C)[C@H](CC[C@@H]3C[C@@H](O)CC(=O)O3)[C@H]21` [LOVASTATIN], the Inhibition index is -0.07572.

`CN1CCN(C(c2ccccc2)c2ccccc2)CC1.Cl` [CYCLIZINE HYDROCHLORIDE]: the Inhibition index was found to be 0.3956.

On to `CCCSS/C(CCO)=C(\C)N(C=O)Cc1cnc(C)nc1N`, for which the Inhibition index turned out to be 0.2056.

For `NC(=O)c1cc[n+](CC2=C(C(=O)O)N3C(=O)[C@@H](NC(=O)[C@@H](c4ccccc4)S(=O)(=O)O)[C@H]3SC2)cc1.O.[Na+]`, the Inhibition index was 0.1703.

Turning to `C/C(=C(/CCO)SSCC1CCCO1)N(C=O)Cc1cnc(C)nc1N.Cl` (stereo not given), the Inhibition index amounted to 1.385.

The molecule `CC1(C)S[C@@H]2[C@H](NC(=O)[C@H](N)c3ccc(O)cc3)C(=O)N2[C@H]1C(=O)O` [AMOXICILLIN] displayed an Inhibition index of 0.1371.

On to `CN(C)CCC=C1c2ccccc2C=Cc2ccccc21.Cl` [CYCLOBENZAPRINE HYDROCHLORIDE], for which the Inhibition index was found to be 0.6333.

`CC(=O)[C@H]1CC[C@H]2[C@@H]3CC[C@H]4C[C@H](O)CC[C@]4(C)[C@H]3C(=O)C[C@]12C` [ALFAXALONE] registered an Inhibition index of 0.7131.

For `CC(CCc1ccccc1)NC(C)C(O)c1ccc(O)cc1` (stereo not given) [NYLIDRIN], the Inhibition index was found to be 1.263.

The molecule `N=C(N)NCCN1CCCCCCC1.N=C(N)NCCN1CCCCCCC1.O=S(=O)(O)O` [GUANETHIDINE SULFATE] registered an Inhibition index of 0.04902.

`CC(C(=O)[O-])c1cccc(Oc2ccccc2)c1.CC(C(=O)[O-])c1cccc(Oc2ccccc2)c1.O.O.[Ca+2]` (stereo not given) [FENOPROFEN CALCIUM]: the Inhibition index was 0.03953.

In the case of `C[C@]12CC[C@@H]3c4ccc(O)cc4C[C@@H](CCCCCCCCC[S+]([O-])CCCC(F)(F)C(F)(F)F)[C@H]3[C@@H]1CC[C@@H]2O` (stereo not given in full) [FULVESTRANT], the Inhibition index is 0.187.

In the case of `CC(=O)OCC(=O)[C@@]12OC(C)(C)O[C@@H]1C[C@H]1[C@@H]3C[C@H](F)C4=CC(=O)C=C[C@]4(C)[C@@]3(F)[C@@H](O)C[C@@]12C` [FLUOCINONIDE], the Inhibition index is on record as 0.2896.

Regarding `Cl.OC(c1cc(C(F)(F)F)nc2c(C(F)(F)F)cccc12)C1CCCCN1` (stereo not given) [MEFLOQUINE HYDROCHLORIDE], the Inhibition index is -0.1263.

Molecule `C=CCc1ccccc1OCC(O)CNC(C)C.Cl` (stereo not given) [ALPRENOLOL HYDROCHLORIDE] showed an Inhibition index of 0.02886.

The molecule `CC(=O)[N-]S(=O)(=O)c1ccc(N)cc1.O.[Na+]` [SULFACETAMIDE SODIUM] gave an Inhibition index of 0.002362.

The molecule `CCN(CC)CCNC(=O)c1ccc(N)cc1.Cl` [PROCAINAMIDE HYDROCHLORIDE] yielded an Inhibition index of 0.2557.

Molecule `CN(C)CCCN1c2ccccc2Sc2ccccc21.Cl` [PROMAZINE HYDROCHLORIDE] had an Inhibition index of 1.161.

Regarding `Nc1nc2[nH]cc(CCc3ccc(C(=O)N[C@@H](CCC(=O)[O-])C(=O)[O-])cc3)c2c(=O)[nH]1.[Na+].[Na+]` [PEMETREXED DISODIUM], the Inhibition index is given as 0.05416.

As for `Cl.N/C(=N\C(=O)c1nc(Cl)c(N)nc1N)NCc1ccccc1` [BENZAMIL HYDROCHLORIDE], the Inhibition index is reported as -0.07365.

Take `CCCCc1cc2ccccc2c(OCCN(C)C)n1.Cl` [DIMETHISOQUIN HYDROCHLORIDE]: the Inhibition index is -0.1351.

For `CC(C)(CO)[C@@H](O)C(=O)NCCCC(=O)O.CC(C)(CO)[C@@H](O)C(=O)NCCCC(=O)O.[Ca+2]`, the Inhibition index is recorded as 0.08003.

For the molecule `C#CCN(C)[C@H](C)Cc1ccccc1.Cl` [SELEGILINE HYDROCHLORIDE], the Inhibition index is 0.2358.

In turn, `C[C@H](O)[C@H](O)[C@H]1CNc2[nH]c(N)nc(=O)c2N1.Cl.Cl` [SAPROPTERIN DIHYDROCHLORIDE] yielded an Inhibition index of 0.4022.

Consider `COCC1=C(C(=O)OC(C)OC(=O)OC(C)C)N2C(=O)[C@@H](NC(=O)/C(=N\OC)c3csc(N)n3)[C@H]2SC1` (stereo not given in full) [CEFPODOXIME PROXETIL], for which the Inhibition index is given as 0.5603.

Regarding `CC[C@H](C)C(=O)O[C@H]1C[C@H](O)C=C2C=C[C@H](C)[C@H](CC[C@@H](O)C[C@@H](O)CC(=O)O)[C@H]21` [PRAVASTATIN], the Inhibition index worked out at 0.3233.

`CC(C)(C)NCC(O)c1ccc(O)c(CO)c1` (stereo not given) [ALBUTEROL] gave an Inhibition index of 0.0995.

Take `CC(=O)OCC1=C(C(=O)[O-])N2C(=O)[C@@H](NC(=O)Cc3cccs3)[C@H]2SC1.[Na+]` [CEPHALOTHIN SODIUM]: the Inhibition index turned out to be 0.1149.

`Nc1c2ccccc2nc2ccccc12` [AMINACRINE] displayed an Inhibition index of -0.2464.

For the molecule `CCN(CC)CCOC(=O)C(c1ccccc1)c1ccccc1.Cl` [ADIPHENINE HYDROCHLORIDE], the Inhibition index turned out to be 0.1368.

`O=C([O-])C[C@H](O)C[C@H](O)/C=C/c1c(C2CC2)nc2ccccc2c1-c1ccc(F)cc1.O=C([O-])C[C@H](O)C[C@H](O)/C=C/c1c(C2CC2)nc2ccccc2c1-c1ccc(F)cc1.[Ca+2]` [PITAVASTATIN CALCIUM] displayed an Inhibition index of -0.03681.

`O=C(O[C@H]1C[N+]2(CCCOc3ccccc3)CCC1CC2)C(O)(c1cccs1)c1cccs1.[Br-]` [ACLIDINIUM BROMIDE] came in with an Inhibition index of 0.1807.

Turning to `C=CCOc1ccccc1OCC(O)CNC(C)C.Cl` (stereo not given) [OXPRENOLOL HYDROCHLORIDE], the Inhibition index amounted to 1.632.
